# What was measured:
# Experiment in all cases: PBM binding z-score (relative to random genomic background probes); higher = stronger binding; sequences stand for … in GC…GCGATTGACAGCGTAGAATGAAGG
# [1] = system: FXR:RXRa (NR concentration 270 nM, RXRa partner concentration 90 nM)
# Outline: (§1)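 On custom Agilent 4×180K arrays, double-stranded probes with 34-nt variable regions carried direct-repeat seeds, single-nucleotide variants, half-site ablations or random human genomic background. Ligand-free nuclear receptor dimers were applied for 1 h, and binding was read with antibodies against each partner (one per run). Binding z-scores come from regression-normalized fluorescence, with the random background probes as reference.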
# [2] = system: LXRa:RXRa (NR concentration 270 nM, RXRa partner concentration 90 nM)
# Outline: as §1
# [3] = system: LXRa homodimer (NR concentration 270 nM)
# Outline: as §1
# [4] = system: LXRb:RXRa (NR concentration 270 nM, RXRa partner concentration 90 nM)
# Outline: as §1
# [5] = system: LXRb homodimer (NR concentration 270 nM)
# Outline: as §1
# [6] = system: PPARa:RXRa (NR concentration 270 nM, RXRa partner concentration 90 nM)
# Outline: as §1
# [7] = system: PPARg:RXRa (NR concentration 180 nM, RXRa partner concentration 90 nM)
# Outline: as §1
# [8] = system: PPARg:RXRa 270nM:90nM, anti-RXR (NR concentration 270 nM, RXRa partner concentration 90 nM)
# Outline: as §1
# [9] = system: PPARg:RXRa 30nM:10nM, anti-RXR (NR concentration 30 nM, RXRa partner concentration 10 nM)
# Outline: as §1
# [10] = system: PPARg:RXRa 90nM:30nM, anti-RXR (NR concentration 90 nM, RXRa partner concentration 30 nM)
# Outline: as §1
Sequence,PBM binding z-score [1],PBM binding z-score [2],PBM binding z-score [3],PBM binding z-score [4],PBM binding z-score [5],PBM binding z-score [6],PBM binding z-score [7],PBM binding z-score [8],PBM binding z-score [9],PBM binding z-score [10]
TGAATTAGGTTATAAGATCAGGGAACGTTGCAAA,0.295,0.216,-0.00025,0.474,0.221,1.97,2.18,3.06,1.96,2.45
CGTCAAAGTTCAAGGTAACGAAACAGAAAGCAGC,6.35,5.77,2.25,3.3,0.914,4.7,4.6,5.48,2.22,4.42
ATACCAAGGAGATCGTGAGGTCGTTGATACTAAC,0.608,0.359,0.339,0.531,-0.481,0.547,0.375,-0.542,-0.0699,-0.394
ACAGACAGGTGATGAAGGTAACTCAGGCTATCAT,-0.17,-0.295,-0.208,-0.204,-0.527,0.152,0.816,-0.0244,-0.0108,-0.132
GATACAGGGTCAGCTAGTGGCCAGAGTATGGAAA,4.54,2.31,-0.558,2.21,-0.762,4.49,3.55,3.25,0.61,1.77
TGTCAAAGTTCAAGGGTAACGTAAGTATCCACAC,6.24,6.1,3.43,3.73,0.957,5.25,8.36,7.5,5.26,7.05
TAACCAAGGTGAAGGTCGTTGATCCCTCTGTAGA,2.07,2.07,0.0328,1.66,-0.394,2.58,3.03,3.53,2.15,4.01
CCTACTAGTTGACCATAAGGGCAACCGAAGCTCG,0.832,0.281,0.276,0.306,0.518,0.516,0.418,0.311,-0.164,0.0805
CCTTACGGGTAAAGGTTATAGCACGGGTGGTACG,1.2,1.69,0.37,1.19,-0.173,3.02,2.95,4.67,2.06,3.73
CCGAGTAGGTTATGGGGCACTCAGGCAACGGTGA,0.104,0.294,-0.464,0.136,-0.707,2.08,3.55,4.33,2.45,4.11
CAAACTAGATCACGAAAGGTCAAAGTCGAATGAC,5.13,5.95,5.88,5.7,2.42,5.61,4.16,5.04,2.26,3.98
AGTCAAAGTTCATCTATGTAACGTAAGATATGCT,6.5,5.79,5.16,3.59,1.69,4.44,6.21,5.9,3.03,5.29
GCGACTGCGGCAAAGCAGGTTACCATAAGGTTGG,-0.436,-0.494,-0.713,-0.429,-1.51,0.0395,0.3,-0.534,-0.785,-0.92
AGAATGAGGTTATACGTCGATCAGGGAAGAAAGT,2.16,1.54,-0.164,1.29,0.0862,3.16,2.32,2.99,1.45,2.25
TAGCCTAGGTCAGATCGGGCCAATATACGCTATA,1.51,1.46,0.0992,1.22,0.0531,1.79,0.875,0.613,-0.00847,0.383
CAAACTAGGTCATGAGGTCAAAGTCCGCTTCCCG,6.96,6.16,5.21,4.92,1.82,6.48,9.89,8.16,6.58,8.76
GCTTACGGGTCAAAGGCTATAGCATGAATAGAAT,5.51,3.89,0.00427,3.82,0.0561,6.01,7.81,6.86,5.03,6.55
TCTATTGGTTGAAGGGCAACCGACGAGTCCGTTT,0.476,0.767,0.01,0.546,0.657,1.23,0.669,2.98,3.37,3.23
TCATATAGGTAAACAGCTGAAAGTCCGTAAGTTA,1.09,0.759,0.185,0.758,-0.215,1.37,0.75,2.36,3.9,3.19
CATACTAGGTCACCGGAAGGTCAAAGTCCGCATG,5.94,6.26,5.63,5.54,2.08,5.71,8.32,7.18,4.5,6.47
CCTACTGAGCCAAGGTCATTGATCAGTCAAAGCA,3.46,3.43,1.43,3.3,0.637,3.61,0.656,1.62,0.331,0.858
TGTCGGAGGACACGAAAGGTCAGAGCTCGACATC,3.25,3.96,2.69,3.16,0.015,3.69,1.62,2.54,0.799,1.53
GCGACTGGGGCAAAGCAGGATACCATAAGGTTGG,0.421,-0.82,-0.556,-0.347,-0.952,0.75,1.31,1.03,-0.094,0.712
CTACCAAGGTGAACAAGGTCATTGATTACTATTC,3.73,3.77,2.33,3.63,-0.00581,3.92,2.24,2.85,0.479,1.65

# Reference: the supplement of paper PMC6555819
